What was measured:
Experiment in all cases: DAPPL (digital affinity profiling via proximity ligation, sequencing); 10 mM Tris-HCl pH 7.5, 50 mM NaCl, 1 mM DTT, 4% glycerol, room temperature, 30 min; GST-TFs on glutathione beads, 16-mer random dsDNA library, 0.1% formaldehyde crosslink after washing; high values mean tight binding
FLI1 = target: T1, FLI1 (Homo sapiens, UniProt Q01543 1-452); conditions: protein: recombinant; tags: N-terminal GST; dsDNA, one strand shown
T1 sequence: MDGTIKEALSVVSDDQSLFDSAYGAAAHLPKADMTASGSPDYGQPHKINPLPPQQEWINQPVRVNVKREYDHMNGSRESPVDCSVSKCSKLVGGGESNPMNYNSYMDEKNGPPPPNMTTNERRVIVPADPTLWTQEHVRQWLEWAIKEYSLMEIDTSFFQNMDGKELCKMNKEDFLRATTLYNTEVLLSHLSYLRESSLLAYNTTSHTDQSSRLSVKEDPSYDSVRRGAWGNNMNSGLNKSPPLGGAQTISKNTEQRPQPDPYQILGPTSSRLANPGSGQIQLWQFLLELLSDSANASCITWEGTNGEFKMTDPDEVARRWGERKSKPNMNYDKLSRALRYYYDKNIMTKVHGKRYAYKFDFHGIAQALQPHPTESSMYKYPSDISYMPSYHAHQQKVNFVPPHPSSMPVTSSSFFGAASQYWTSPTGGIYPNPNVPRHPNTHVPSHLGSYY
Outline: (§1)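 Pools of DNA-barcoded human transcription factors, expressed in yeast as GST fusions on glutathione beads and combined with a tag-only sample, were incubated with 200 nmole of a 16-mer random double-stranded DNA library. Incubation took 30 min at room temperature in Tris/NaCl/DTT/glycerol buffer and was followed by washing, 0.1% formaldehyde crosslinking, proximity ligation (BsaI/T4 ligase, 1 h, 37 °C), PCR amplification and sequencing on an Illumina NextSeq500. Binding signal is the ratio of a hexamer's read frequency for a factor to its frequency for the tag-only sample.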

ELK1 = target: T2, ELK1 (Homo sapiens, UniProt P19419 1-428); conditions: protein: recombinant; tags: N-terminal GST; dsDNA, one strand shown
T2 sequence: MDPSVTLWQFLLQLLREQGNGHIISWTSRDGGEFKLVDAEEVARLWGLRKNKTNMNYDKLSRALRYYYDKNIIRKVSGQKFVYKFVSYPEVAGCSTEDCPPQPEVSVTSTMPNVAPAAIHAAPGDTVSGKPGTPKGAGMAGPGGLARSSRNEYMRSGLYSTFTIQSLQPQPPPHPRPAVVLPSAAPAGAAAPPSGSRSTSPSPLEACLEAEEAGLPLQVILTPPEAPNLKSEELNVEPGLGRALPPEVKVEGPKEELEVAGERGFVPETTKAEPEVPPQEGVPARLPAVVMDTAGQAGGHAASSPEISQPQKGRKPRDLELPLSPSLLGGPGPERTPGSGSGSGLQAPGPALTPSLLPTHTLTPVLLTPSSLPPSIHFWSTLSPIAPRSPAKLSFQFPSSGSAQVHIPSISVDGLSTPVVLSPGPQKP
Outline: as §1

GABPA = target: T3, GABPA (Homo sapiens, UniProt Q06546 1-454); conditions: protein: recombinant; tags: N-terminal GST; dsDNA, one strand shown
T3 sequence: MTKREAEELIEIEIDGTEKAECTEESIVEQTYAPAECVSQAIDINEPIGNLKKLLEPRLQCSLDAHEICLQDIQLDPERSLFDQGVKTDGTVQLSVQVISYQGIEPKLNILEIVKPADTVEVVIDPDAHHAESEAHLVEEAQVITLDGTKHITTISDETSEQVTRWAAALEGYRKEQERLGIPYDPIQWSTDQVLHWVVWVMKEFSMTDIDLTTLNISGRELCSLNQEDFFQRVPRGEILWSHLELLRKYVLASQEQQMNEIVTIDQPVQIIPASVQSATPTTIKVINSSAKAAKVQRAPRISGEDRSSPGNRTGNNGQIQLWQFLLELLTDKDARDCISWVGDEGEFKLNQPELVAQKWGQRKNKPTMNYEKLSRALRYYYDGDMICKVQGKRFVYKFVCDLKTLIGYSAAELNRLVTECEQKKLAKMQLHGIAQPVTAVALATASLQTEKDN
Outline: as §1

ERG = target: T4, ERG (Homo sapiens, UniProt P11308 1-479); conditions: protein: recombinant; tags: N-terminal GST; dsDNA, one strand shown
T4 sequence: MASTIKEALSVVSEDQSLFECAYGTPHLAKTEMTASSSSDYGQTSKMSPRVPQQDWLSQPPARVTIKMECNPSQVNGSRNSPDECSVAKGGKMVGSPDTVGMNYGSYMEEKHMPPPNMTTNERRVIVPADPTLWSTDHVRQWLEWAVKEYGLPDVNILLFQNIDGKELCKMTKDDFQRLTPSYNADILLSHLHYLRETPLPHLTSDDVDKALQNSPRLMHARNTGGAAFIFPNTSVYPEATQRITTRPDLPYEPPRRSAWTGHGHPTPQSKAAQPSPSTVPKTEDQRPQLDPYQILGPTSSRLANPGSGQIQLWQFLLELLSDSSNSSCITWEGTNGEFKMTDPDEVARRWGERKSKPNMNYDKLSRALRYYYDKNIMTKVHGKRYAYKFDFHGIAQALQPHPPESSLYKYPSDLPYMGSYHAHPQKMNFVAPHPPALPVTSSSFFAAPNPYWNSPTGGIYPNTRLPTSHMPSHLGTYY
Outline: as §1

ELF1 = ELF1 (Homo sapiens, UniProt P32519 1-619); conditions: protein: recombinant; tags: N-terminal GST; dsDNA, one strand shown
Outline: as §1

EHF = target: T5, EHF (Homo sapiens, UniProt Q9NZC4 1-300); conditions: protein: recombinant; tags: N-terminal GST; dsDNA, one strand shown
T5 sequence: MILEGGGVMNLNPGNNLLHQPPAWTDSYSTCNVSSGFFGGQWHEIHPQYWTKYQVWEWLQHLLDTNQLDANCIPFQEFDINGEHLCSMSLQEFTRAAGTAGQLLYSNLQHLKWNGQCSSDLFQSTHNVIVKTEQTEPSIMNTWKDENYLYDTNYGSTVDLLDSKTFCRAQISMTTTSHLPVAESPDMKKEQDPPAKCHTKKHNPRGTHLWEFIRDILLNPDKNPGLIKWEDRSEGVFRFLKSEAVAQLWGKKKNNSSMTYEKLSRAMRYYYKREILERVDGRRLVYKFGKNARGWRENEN
Outline: as §1

SPI1 = SPI1 (Homo sapiens, UniProt P17947 1-270); conditions: protein: recombinant; tags: N-terminal GST; dsDNA, one strand shown
Outline: as §1

SPIB = SPIB (Homo sapiens, UniProt Q01892 1-262); conditions: protein: recombinant; tags: N-terminal GST; dsDNA, one strand shown
Outline: as §1

FEV = target: T6, FEV (Homo sapiens, UniProt Q99581 1-238); conditions: protein: recombinant; tags: N-terminal GST; dsDNA, one strand shown
T6 sequence: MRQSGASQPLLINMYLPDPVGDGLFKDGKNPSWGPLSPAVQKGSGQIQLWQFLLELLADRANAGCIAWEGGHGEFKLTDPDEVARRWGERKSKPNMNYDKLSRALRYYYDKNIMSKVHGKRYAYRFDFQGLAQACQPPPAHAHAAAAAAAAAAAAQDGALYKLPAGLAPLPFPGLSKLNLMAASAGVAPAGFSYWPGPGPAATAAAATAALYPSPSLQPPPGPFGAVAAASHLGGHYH
Outline: as §1

ETV5 = ETV5 (Homo sapiens, UniProt P41161 1-510); conditions: protein: recombinant; tags: N-terminal GST; dsDNA, one strand shown
Outline: as §1

HSF1 = HSF1 (Homo sapiens, UniProt Q00613 1-529); conditions: protein: recombinant; tags: N-terminal GST; chain copies: 3; dsDNA, one strand shown
Outline: as §1

SPIC = target: T7, SPIC (Homo sapiens, UniProt Q8N5J4 1-248); conditions: protein: recombinant; tags: N-terminal GST; dsDNA, one strand shown
T7 sequence: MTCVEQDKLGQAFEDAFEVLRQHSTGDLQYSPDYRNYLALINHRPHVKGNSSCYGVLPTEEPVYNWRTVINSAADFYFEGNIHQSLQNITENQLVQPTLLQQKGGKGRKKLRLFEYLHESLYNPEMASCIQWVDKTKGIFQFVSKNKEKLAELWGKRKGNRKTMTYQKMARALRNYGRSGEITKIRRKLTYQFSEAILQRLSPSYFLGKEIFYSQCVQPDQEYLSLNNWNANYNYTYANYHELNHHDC
Outline: as §1

ELF4 = ELF4 (Homo sapiens, UniProt Q99607 1-663); conditions: protein: recombinant; tags: N-terminal GST; dsDNA, one strand shown
Outline: as §1

ELK4 = target: T8, ELK4 (Homo sapiens, UniProt P28324-2 1-405); conditions: protein: recombinant; tags: N-terminal GST; dsDNA, one strand shown
T8 sequence: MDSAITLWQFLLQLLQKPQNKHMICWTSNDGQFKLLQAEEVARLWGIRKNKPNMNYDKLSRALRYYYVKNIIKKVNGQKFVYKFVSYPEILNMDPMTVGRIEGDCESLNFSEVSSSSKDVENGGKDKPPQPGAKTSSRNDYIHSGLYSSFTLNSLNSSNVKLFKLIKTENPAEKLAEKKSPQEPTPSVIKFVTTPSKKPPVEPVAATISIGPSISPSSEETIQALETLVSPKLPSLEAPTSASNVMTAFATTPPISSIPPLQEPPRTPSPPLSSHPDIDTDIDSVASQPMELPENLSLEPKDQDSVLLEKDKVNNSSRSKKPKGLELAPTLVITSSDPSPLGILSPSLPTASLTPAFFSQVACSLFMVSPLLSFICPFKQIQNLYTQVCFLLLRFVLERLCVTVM
Outline: as §1

ETV2 = target: T9, ETV2 (Homo sapiens, UniProt O00321 1-342); conditions: protein: recombinant; tags: N-terminal GST; dsDNA, one strand shown
T9 sequence: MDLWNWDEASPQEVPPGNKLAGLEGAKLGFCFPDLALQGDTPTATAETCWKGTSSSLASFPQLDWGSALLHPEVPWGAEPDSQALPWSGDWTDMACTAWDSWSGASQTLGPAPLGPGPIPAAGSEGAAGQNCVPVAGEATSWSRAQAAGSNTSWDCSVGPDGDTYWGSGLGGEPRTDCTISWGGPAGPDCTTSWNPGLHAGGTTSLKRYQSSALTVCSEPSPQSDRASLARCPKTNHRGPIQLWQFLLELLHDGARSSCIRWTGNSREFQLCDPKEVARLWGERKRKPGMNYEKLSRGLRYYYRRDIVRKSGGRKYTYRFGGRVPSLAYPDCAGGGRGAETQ
Outline: as §1

ELF3 = target: T10, ELF3 (Homo sapiens, UniProt P78545 1-371); conditions: protein: recombinant; tags: N-terminal GST; dsDNA, one strand shown
T10 sequence: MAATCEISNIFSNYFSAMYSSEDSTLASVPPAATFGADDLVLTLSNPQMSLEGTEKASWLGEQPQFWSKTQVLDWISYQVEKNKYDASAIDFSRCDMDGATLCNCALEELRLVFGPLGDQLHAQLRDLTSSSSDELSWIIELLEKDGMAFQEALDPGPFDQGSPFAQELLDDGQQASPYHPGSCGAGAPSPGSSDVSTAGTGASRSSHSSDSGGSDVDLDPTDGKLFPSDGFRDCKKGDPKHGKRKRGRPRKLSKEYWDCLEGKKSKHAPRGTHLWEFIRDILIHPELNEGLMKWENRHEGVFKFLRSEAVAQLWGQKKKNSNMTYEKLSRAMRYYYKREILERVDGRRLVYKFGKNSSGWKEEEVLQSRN
Outline: as §1

CRX = CRX (Homo sapiens, UniProt O43186 1-299); conditions: protein: recombinant; tags: N-terminal GST; dsDNA, one strand shown
Outline: as §1

ETV1 = ETV1 (Homo sapiens, UniProt P50549 1-477); conditions: protein: recombinant; tags: N-terminal GST; dsDNA, one strand shown
Outline: as §1

Chain of HSF1 (Q00613 whole entry): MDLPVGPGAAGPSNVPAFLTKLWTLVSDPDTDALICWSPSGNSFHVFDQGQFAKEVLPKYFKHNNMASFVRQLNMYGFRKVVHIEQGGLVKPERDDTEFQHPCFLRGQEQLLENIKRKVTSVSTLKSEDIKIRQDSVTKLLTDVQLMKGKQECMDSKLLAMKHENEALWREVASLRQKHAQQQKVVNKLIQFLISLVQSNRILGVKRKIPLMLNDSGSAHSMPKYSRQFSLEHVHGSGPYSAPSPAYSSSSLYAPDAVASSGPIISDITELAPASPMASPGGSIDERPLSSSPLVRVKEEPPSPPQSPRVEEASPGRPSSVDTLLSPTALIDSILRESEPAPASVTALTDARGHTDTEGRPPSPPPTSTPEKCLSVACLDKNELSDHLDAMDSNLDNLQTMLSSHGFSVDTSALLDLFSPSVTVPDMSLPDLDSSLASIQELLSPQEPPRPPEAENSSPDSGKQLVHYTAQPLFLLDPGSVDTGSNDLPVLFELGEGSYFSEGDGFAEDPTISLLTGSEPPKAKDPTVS
Chain of CRX (O43186 whole entry): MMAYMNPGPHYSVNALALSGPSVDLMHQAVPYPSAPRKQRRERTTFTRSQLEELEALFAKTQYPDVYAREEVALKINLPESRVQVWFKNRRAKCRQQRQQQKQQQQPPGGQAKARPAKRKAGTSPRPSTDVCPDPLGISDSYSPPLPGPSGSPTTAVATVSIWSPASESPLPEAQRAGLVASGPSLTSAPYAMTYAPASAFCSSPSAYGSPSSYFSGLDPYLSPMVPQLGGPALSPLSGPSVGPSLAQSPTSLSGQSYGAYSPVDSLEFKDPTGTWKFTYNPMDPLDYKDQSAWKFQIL
Chain of ETV1 (P50549 whole entry): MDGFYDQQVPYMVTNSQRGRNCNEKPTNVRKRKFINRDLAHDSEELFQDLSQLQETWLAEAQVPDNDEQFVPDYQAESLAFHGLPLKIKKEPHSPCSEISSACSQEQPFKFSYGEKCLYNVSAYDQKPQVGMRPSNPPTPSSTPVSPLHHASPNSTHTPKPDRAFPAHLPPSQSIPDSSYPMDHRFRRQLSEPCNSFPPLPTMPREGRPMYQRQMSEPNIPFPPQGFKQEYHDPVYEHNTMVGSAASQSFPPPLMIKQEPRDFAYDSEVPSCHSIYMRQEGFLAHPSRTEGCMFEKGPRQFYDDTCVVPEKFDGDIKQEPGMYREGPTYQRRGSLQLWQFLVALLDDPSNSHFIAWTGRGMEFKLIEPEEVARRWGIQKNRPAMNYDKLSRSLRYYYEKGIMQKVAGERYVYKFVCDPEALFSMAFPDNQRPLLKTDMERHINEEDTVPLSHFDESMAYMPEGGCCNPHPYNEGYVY
Chain of SPIB (Q01892 whole entry): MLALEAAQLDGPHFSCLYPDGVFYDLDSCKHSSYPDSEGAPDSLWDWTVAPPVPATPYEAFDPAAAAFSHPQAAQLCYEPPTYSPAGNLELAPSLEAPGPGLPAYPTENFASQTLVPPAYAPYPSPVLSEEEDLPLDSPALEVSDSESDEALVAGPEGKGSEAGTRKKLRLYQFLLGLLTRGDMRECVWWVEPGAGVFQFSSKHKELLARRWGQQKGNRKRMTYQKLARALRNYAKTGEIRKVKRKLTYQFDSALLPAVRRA
Chain of ELF4 (Q99607 whole entry): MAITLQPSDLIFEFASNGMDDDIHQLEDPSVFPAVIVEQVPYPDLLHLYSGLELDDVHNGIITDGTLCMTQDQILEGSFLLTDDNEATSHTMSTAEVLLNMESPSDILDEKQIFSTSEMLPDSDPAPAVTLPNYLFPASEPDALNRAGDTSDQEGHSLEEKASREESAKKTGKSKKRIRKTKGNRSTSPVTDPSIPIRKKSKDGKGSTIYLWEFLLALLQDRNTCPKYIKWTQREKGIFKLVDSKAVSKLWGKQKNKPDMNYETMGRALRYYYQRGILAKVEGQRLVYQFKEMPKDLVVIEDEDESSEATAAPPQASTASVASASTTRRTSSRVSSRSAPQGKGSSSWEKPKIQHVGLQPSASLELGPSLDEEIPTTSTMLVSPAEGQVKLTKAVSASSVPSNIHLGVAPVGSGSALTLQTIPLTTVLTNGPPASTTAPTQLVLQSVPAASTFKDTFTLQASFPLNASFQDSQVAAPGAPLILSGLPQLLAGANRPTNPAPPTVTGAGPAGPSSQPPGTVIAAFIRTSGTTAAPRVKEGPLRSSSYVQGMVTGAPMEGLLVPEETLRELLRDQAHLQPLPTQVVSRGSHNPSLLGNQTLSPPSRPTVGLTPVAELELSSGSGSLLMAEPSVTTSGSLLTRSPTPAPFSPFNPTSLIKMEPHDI
Chain of ETV5 (P41161 whole entry): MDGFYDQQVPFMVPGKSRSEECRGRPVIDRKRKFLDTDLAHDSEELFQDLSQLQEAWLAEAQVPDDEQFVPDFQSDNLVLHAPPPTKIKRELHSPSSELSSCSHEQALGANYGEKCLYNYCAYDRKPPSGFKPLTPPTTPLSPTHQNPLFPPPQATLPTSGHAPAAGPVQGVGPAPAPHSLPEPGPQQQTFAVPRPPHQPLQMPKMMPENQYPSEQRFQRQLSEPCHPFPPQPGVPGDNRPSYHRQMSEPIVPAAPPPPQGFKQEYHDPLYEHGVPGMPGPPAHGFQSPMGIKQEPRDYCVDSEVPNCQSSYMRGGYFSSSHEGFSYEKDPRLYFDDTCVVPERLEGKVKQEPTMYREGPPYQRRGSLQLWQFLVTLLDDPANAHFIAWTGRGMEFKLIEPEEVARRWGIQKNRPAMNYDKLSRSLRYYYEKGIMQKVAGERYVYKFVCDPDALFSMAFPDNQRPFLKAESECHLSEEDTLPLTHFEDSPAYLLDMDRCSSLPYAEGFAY
Chain of ELF1 (P32519 whole entry): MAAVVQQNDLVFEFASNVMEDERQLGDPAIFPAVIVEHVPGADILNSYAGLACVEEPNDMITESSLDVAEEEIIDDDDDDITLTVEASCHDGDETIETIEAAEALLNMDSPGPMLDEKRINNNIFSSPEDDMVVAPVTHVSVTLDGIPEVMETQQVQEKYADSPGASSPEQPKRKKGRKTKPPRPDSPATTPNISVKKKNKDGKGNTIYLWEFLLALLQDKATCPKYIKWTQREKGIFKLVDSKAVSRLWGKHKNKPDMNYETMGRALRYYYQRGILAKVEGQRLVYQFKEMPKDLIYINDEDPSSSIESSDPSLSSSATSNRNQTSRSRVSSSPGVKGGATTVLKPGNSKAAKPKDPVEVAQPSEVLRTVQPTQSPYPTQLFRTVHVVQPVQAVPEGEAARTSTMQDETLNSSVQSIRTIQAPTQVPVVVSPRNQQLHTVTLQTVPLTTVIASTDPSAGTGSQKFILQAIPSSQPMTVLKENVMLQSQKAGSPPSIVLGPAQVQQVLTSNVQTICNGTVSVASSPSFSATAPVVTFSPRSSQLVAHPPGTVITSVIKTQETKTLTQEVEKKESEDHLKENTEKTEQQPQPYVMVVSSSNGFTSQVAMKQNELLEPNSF

TAGCTG
binding signal (FLI1): 1.29 fold enrichment (6-mer frequency, TF over GST control) | binding signal (ELK1): 1.19 fold enrichment (6-mer frequency, TF over GST control) | binding signal (GABPA): 1.21 fold enrichment (6-mer frequency, TF over GST control) | binding signal (ERG): 1.11 fold enrichment (6-mer frequency, TF over GST control) | binding signal (ELF1): 1.24 fold enrichment (6-mer frequency, TF over GST control) | binding signal (EHF): 1.31 fold enrichment (6-mer frequency, TF over GST control) | binding signal (SPI1): 1.22 fold enrichment (6-mer frequency, TF over GST control) | binding signal (SPIB): 1.3 fold enrichment (6-mer frequency, TF over GST control) | binding signal (FEV): 1.16 fold enrichment (6-mer frequency, TF over GST control) | binding signal (ETV5): 1.06 fold enrichment (6-mer frequency, TF over GST control) | binding signal (HSF1): 1.23 fold enrichment (6-mer frequency, TF over GST control) | binding signal (SPIC): 1.09 fold enrichment (6-mer frequency, TF over GST control) | binding signal (ELF4): 1.2 fold enrichment (6-mer frequency, TF over GST control) | binding signal (ELK4): 1.23 fold enrichment (6-mer frequency, TF over GST control) | binding signal (ETV2): 1.15 fold enrichment (6-mer frequency, TF over GST control) | binding signal (ELF3): 1.17 fold enrichment (6-mer frequency, TF over GST control) | binding signal (CRX): 1.38 fold enrichment (6-mer frequency, TF over GST control) | binding signal (ETV1): 1.12 fold enrichment (6-mer frequency, TF over GST control)
